Measurements as given in PubChem BioAssay AID1347043 (National Center for Advancing Translational Sciences (NCATS), 2019).
Out of some 76,000 compounds screened, about 1,900 (2.5%) were called active. Roughly 5% stayed inconclusive and do not appear here. This is one part of a sample in which actives are shown more often than they occur. Values without a mark were called inactive. The call rests on the fitted dose curve; in most records, active means well fitted inhibition curve with a large enough effect; inconclusive means small, poorly fitted or top-dose-only effect; inactive means flat fitted curve, though single readings scatter.
Further: nearly all actives have a fitted effect of over 65% in size.
On the % scale 0 is the no-effect control and ±100 the full control effect; potency means the concentration at half of the fitted maximal effect.

What follows are molecules tested against Luciferin 4-monooxygenase (Photinus pyralis) (UniProt P08659) (assay: Firefly luciferase inhibition profiling of diverse chemical library using quantitative high-throughput screening). Details: purified P. pyralis luciferase, luminescence, biochemical; series mostly up to 115 µM; activity change, negative = inhibition: at the top concentration.
Luciferin 4-monooxygenase (Photinus pyralis), sequence (P08659 whole entry, looked up): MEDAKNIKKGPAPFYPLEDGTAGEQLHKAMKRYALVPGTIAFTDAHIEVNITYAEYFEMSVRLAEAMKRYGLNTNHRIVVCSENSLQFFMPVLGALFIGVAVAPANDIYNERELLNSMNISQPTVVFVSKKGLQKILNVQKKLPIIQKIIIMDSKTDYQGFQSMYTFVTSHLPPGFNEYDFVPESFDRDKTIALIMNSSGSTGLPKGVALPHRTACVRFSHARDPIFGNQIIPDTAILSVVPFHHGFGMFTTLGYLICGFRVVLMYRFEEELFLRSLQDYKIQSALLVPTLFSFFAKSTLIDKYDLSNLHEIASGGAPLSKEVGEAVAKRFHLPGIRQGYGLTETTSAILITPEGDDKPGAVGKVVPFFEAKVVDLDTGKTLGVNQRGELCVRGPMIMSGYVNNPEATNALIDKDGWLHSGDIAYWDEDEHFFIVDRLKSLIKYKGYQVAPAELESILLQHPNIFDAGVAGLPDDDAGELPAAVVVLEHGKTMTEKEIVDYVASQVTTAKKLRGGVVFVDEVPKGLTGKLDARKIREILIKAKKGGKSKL
Summary of the method: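 Luminescence read by CCD imaging after purified firefly luciferase (10nM final) was added to substrate buffer holding 10uM D-luciferin and 10uM ATP, pH 7.5, pre-dosed with compound.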
Cc1ccc(C2Cn3nnc(C(=O)N4CCC(C(=O)NCCc5ccccc5)CC4)c3CO2)cc1 (stereo not drawn) was tested, and the Potency was 12.6 µM (active).
In the case of O=C(NC1CCN(Cc2ccc(F)c(F)c2)CC1)c1ccc2nccn2c1, the “activity change, negative = inhibition” value is reported as 10.6%.
Cc1ccc([S+](=O)([O-])N2CCn3c(nn(-c4ccncc4)c3=O)C2)cc1 was tested, and the “activity change, negative = inhibition” value was -6.68%.
CN1c2cc(C(=O)Nc3ccc(F)cc3)ccc2C(=O)N2CCCCC21 (stereo not drawn) was tested, and the Potency was 25.1 µM (active).
For O=C(NC1CCN(c2cc(-c3ccc(F)cc3)[nH]n2)C1)c1ccc2c(c1)OCO2 (stereo not drawn), the “activity change, negative = inhibition” value was 5.21%.
In the case of Fc1ccc(Cc2nc3nccc(-c4ccco4)n3n2)cc1, the “activity change, negative = inhibition” value is reported as -2.42%.
With COc1cccc(-c2cc(C(=O)NCc3cc(C)on3)c3c(c2)N(C)CCO3)c1OC the “activity change, negative = inhibition” value was -9.08% [at 172 µM].
In the case of CCN1c2cc(C(=O)NC3CCN(Cc4ccccc4)CC3)ccc2C(=O)N2CCCCC21 (stereo not drawn), the “activity change, negative = inhibition” value is reported as 1.15%.
For O=C(c1ccncc1)N1CCC(c2cc(-c3ccc(F)cc3)n[nH]2)CC1, the “activity change, negative = inhibition” value was -7.89%.
In the case of CCC1(N2CCN(C(=O)c3ccc(N(C)C)cc3)CC2)CCN(S(C)(=O)=O)C1 (stereo not drawn), the “activity change, negative = inhibition” value is reported as -21.9%.
CCOC(=O)C1CCN(C(=O)c2ccc(-c3ccc(N4CCCCCC4)nc3)cc2)CC1 was tested, and the “activity change, negative = inhibition” value was -15.5%.
For CNc1nc(C(=O)NCc2ccc3[nH]c(-c4ccc(F)cc4)c(C)c3c2)cs1, the Potency was 12.6 µM (active).
In the case of Cn1cccc1C(=O)NC1CCN(c2cc(-c3ccccc3)[nH]n2)CC1, the “activity change, negative = inhibition” value is reported as -5.36%.
With CC(=O)N1CCC(Cc2ccc(C(=O)NC3CC3)cc2)CC1 the “activity change, negative = inhibition” value was 4.35%.
With COc1ccc(CN2CCOc3nc(-c4cc(F)cc(OC)c4)ncc3C2=O)cc1 the Potency was 28.2 µM (active).
In the case of CCOc1ccc(NC(=O)c2ccc3c(c2)N(C)C2CCCN2C3=O)cc1 (stereo not drawn), the Potency is reported as 44.7 µM (active).
For CC1(c2noc(C3CCOCC3)n2)CCN(Cc2ccc(OCC(N)=O)cc2)CC1, the “activity change, negative = inhibition” value was 9.39%.
With COc1ccccc1-c1cn(C)c(=O)n2cc(COc3ccc(C(=O)O)cc3)nc12 the “activity change, negative = inhibition” value was 1.32% [at 172 µM].
COCc1noc(-c2ccc(NCCN3CCNC3=O)nc2)n1 was tested, and the “activity change, negative = inhibition” value was 8.32%.
In the case of COc1cccc(CC(=O)NCCc2noc(-c3cccnc3)n2)c1, the “activity change, negative = inhibition” value is reported as -5.71%.
CC(C)CNC(=O)N1CCCC(c2noc(COc3ccccc3F)n2)C1 (stereo not drawn) was tested, and the “activity change, negative = inhibition” value was -20.3%.
With CC(C)CNc1ccc2nnc(-c3ccccn3)n2n1 the “activity change, negative = inhibition” value was 13.6% [at 230 µM].
With CCCNc1cc(N2CCC(CCC(=O)Nc3ccc(C)cc3)CC2)ncn1 the Potency was 28.2 µM (active).
For O=C(c1cc(-c2ccccc2)n[nH]1)N1CC2CC(C1)[C@H]1CCCC(=O)N1C2 (stereo partly drawn), the “activity change, negative = inhibition” value was 0%.
For CN(Cc1ccccc1)Cc1cc(CC2(NCc3ccc(OC(F)(F)F)cc3)COC2)no1, the “activity change, negative = inhibition” value was -4.86%.
COc1cc(F)ccc1-c1ccnc2nc(C(C)C)nn12 was tested, and the “activity change, negative = inhibition” value was -0.38%.
O=C(c1ccccc1)N1CCCC(c2noc(COc3ccccc3)n2)C1 (stereo not drawn) was tested, and the “activity change, negative = inhibition” value was -6.88%.
For C[C@H]1CN(C(=O)Nc2cc(F)cc(F)c2)C[C@@H]1c1nc(-c2ccncc2)no1, the “activity change, negative = inhibition” value was -17.8%.
